Bead autofluor = compound fluorescence in toxin protease inhibitor counterscreen; compound autofluorescence counterscreen, microsphere flow cytometry; hits give high values; fluorescence intensity (concentration not given with the values); actives 3.1% (n = 360,000); AID 624483; in the data active = fluorescence intensity above about 16000; inconclusive = no clear call, values can overlap the other calls
BoNT F protease = BoNT/F light chain protease inhibitors, primary screen, biochemical, flow cytometry, MLPCN library; actives 0.22% (n = 360,000); Multiplex microsphere protease cleavage assay; inhibition, % at 10 µM; Botulinum neurotoxin type F light chain protease (Clostridium botulinum); in the data active = inhibition above about 35%, passing the limit was not always enough; inconclusive = no clear call, values can overlap the other calls
BoNT A protease = BoNT/A light chain protease inhibitors, primary screen, biochemical, flow cytometry, MLPCN library; Botulinum neurotoxin type A light chain protease (Clostridium botulinum A str. ATCC 3502); multiplex microsphere protease substrate cleavage; inhibition, % at 10 µM; actives 0.17% (n = 360,000); AID 588499, 2011
Anthrax LF inh2 = Bacillus anthracis LF protease inhibitors, primary screen, biochemical, multiplex microsphere, MLPCN library | inhibition, % at 10 µM | actives 0.12% (n = 360,000) | multiplex microsphere protease cleavage assay | Lethal factor (Bacillus anthracis), P15917
A number is an active result; . = inactive; ? = inconclusive. In the library only some 3.5% were active in any assay of this set; here they are far more common. Cut-off read from the data, not from the text of the source, unless noted: active = inhibition above about 30%; inconclusive = no clear call, values can overlap the other calls; inactive = below that.

SMILES | Bead autofluor | BoNT F protease | BoNT A protease | Anthrax LF inh2
CCC(CO)NCc1ccc(OC2CCCC2)cc1 (stereo unspecified) | 23277 | . | . | .
CCOc1ccc2oc(-c3ccccc3)c(C(=O)N3CCN(C)CC3)c2c1 | 22066 | . | . | .
COc1ccccc1OCC(=O)N/N=C1/SCC(=O)N1Cc1ccccc1 | 22284 | . | . | .
Nc1cc(S(=O)(=O)N2CCOCC2)ccc1N1CCOCC1 | . | . | . | .
COc1ccc(-c2nn(Cc3ccccc3)cc2C(=O)N2CCN(c3ncccn3)CC2)cc1 | . | . | . | .
CC(CN1CCCCC1)OC(=O)/C=C/c1ccccc1 (stereo unspecified) | . | 36 | . | .
CCN1CNC(=S)N(c2cccc(C)c2C)C1 | 20115 | . | ? | .
Nc1nonc1C(=O)OCC(=O)N1CCOCC1 | 20876 | . | ? | .
Cc1cccc(C)c1NC(=O)C1c2ccccc2OCC(=O)N1C1CC1 (stereo unspecified) | . | . | . | .
O=C1c2cnc3nc(SCc4cccc(Cl)c4)nn3c2CC2c3ccccc3CCN12 (stereo unspecified) | 21140 | . | . | .
CCCc1cc(=O)n2[nH]c(C)cc2n1 | 24507 | . | . | .
O=S(=O)(O)c1cccc2cccc(Nc3ccccc3)c12 | . | . | . | .
COc1ccc(C(=O)Nn2c(SCC(=O)c3ccc(Cl)cc3)nc3ccccc3c2=O)cc1 | 20288 | . | . | .
O=C(O)Cc1ccc(C(=O)c2ccc(Cl)cc2Cl)s1 | . | . | . | .
O=C(Nc1ccccc1N1CCOCC1)c1ccccc1[N+](=O)[O-] | 24174 | . | . | .
C=CCn1c(=NC(=O)c2ccc(S(=O)(=O)N3CCCc4ccccc43)cc2)sc2cc(S(N)(=O)=O)ccc21 | . | . | . | 37
COc1ccc(-c2cc(-c3c(O)c(OC)c4occc4c3OC)[nH]n2)cc1 | 21696 | . | ? | .
Fc1ccc(C[n+]2csc3ccccc32)cc1 | 22598 | . | ? | .
CCCCC(=O)N(C)c1c(C)nc2ccc(C(=O)N3CCNC(=O)C3)cn12 | . | . | . | .
Cc1ccc2c(c1)CCCN2C(=O)c1ccc2c(c1)OCO2 | 23514 | . | . | .
Cc1ccc(N(C(=O)Cn2nnc(-c3cccs3)n2)C(C(=O)NC2CCCC2)c2ccncc2)cc1 (stereo unspecified) | 22784 | . | . | .
Cc1ncoc1C(=O)Nc1ccccc1C(N)=O | 23428 | . | . | .
CCCCn1c(OC(=S)N(CC)CC)cc(C)nc1=S | . | . | . | .
Cc1ccc(NC(=O)CCC(=O)OCC(=O)c2ccc(Oc3ccc([N+](=O)[O-])cc3)cc2)cc1 | . | . | . | .
CCN(CC)c1ccc(/C=c2\sc3nnc(-c4ccccc4Cl)n3c2=O)cc1 | . | 125 | 176 | 80
SMILES | Bead autofluor | BoNT F protease | BoNT A protease | Anthrax LF inh2
Cc1noc(C)c1C(=O)N1CCC(Cc2ccccc2)CC1 | 22708 | . | ? | .
CCC(CC)NC(=O)COC(=O)c1ccc(OCC(=O)Nc2ccccc2OC)c(OC)c1 | 21089 | . | ? | .
COc1cccc(CSc2nnc(C(F)(F)F)n2Cc2ccc(F)cc2)c1 | 22093 | . | . | .
CC[N+](CC)=N/N=C1\C=CC[N+]([O-])=C1 | . | . | . | .
COc1ccc(C(CNC(=O)c2ccc(Cl)c(NC(=O)c3cccs3)c2)N2CCCC2)cc1 (stereo unspecified) | . | . | . | .
COc1ccc(S(=O)(=O)N2CCOCC2)cc1NC(=O)c1ccc(SC)cc1OC | . | . | . | .
C#CCNC(=O)c1ccc2sc([C@@H]3O[C@H](CO)[C@H](O)[C@H](O)[C@H]3O)nc2c1 | . | . | . | .
Nc1ccc(CSc2ccc(Cl)cc2)c(Cl)c1 | . | . | . | .
CCN(Cc1ccccc1)c1cc2c(c3c1ccn3C)C1CCC2C1 (stereo unspecified) | . | . | . | .
Cn1c(C(=O)Nc2ccc3c(c2)OCO3)cc2c(=O)n(C)c3ccccc3c21 | . | . | . | .
CCC(CC)C(=O)c1c[nH]c(C(=O)NCCCn2ccnc2)c1 | 22434 | . | ? | .
CCCCCCn1cc(CN2CC(N(C)CCC)CS2(=O)=O)nn1 (stereo unspecified) | . | . | . | .
Cc1cccc(C)c1NC(=O)CCN1C(=O)C2C3CCC(C3)C2C1=O (stereo unspecified) | 24501 | . | . | .
CN1CCN(C(=O)c2cccc(COc3cc(Cl)ccc3Cl)c2)CC1 | 22814 | . | . | .
CC(C)C[C@H](NC(=O)CC[C@H]1O[C@@H](n2ccc(=O)[nH]c2=O)[C@H](O)[C@@H]1O)C(=O)O | . | . | . | .
CCOC(=O)c1c(C)oc2c1c(C(c1cccnc1)N1CCCCC1)c(O)c1ccccc12 (stereo unspecified) | . | . | . | .
CCOC(=O)c1ccc(NC(=O)CN2C(=O)CSC2=O)cc1 | 22745 | . | . | .
O=C(Nc1cccc(-c2nc3ncccc3o2)c1)c1sc2ccccc2c1Cl | 18637 | . | . | .
Cc1nnc(-c2cnn(C)c2N)n1Cc1ccccc1 | . | . | . | .
Cc1cc(NCCCCCCCNc2cc(C)nc3cc([N+](=O)[O-])ccc23)c2ccc([N+](=O)[O-])cc2n1 | . | . | . | .
O=C(CSc1nnc(-c2ccccn2)n1-c1ccc(Cl)cc1)Nc1ccc2c(c1)OCO2 | 22588 | . | . | .
CC(C)CCNC(=O)c1cc(S(=O)(=O)N2CCC3(CC2)OCCO3)ccc1F | . | . | . | .
Cc1cc(C)c2c(=O)n(-c3ccccc3)[nH]c2n1 | . | . | . | .
Cc1[nH]c2ccccc2c1/C=C(\C#N)C(=O)NC1CC1 | . | . | . | .
O=C(NCc1ccc(Cl)cc1)c1cc(-c2cccs2)on1 | 16902 | . | . | .
SMILES | Bead autofluor | BoNT F protease | BoNT A protease | Anthrax LF inh2
COc1cccc(OC)c1OCCCCn1cnc2ccccc2c1=O | . | . | . | .
CC1CCCCC1NC(=O)c1cc(S(=O)(=O)N2CCOCC2)ccc1Cl (stereo unspecified) | . | . | . | .
CC(C)n1nnnc1-c1cccc(Cl)c1 | 17953 | . | . | .
Cc1nnc(SCCc2ccccc2)[nH]c1=O | 19226 | . | ? | .
CCC(C(=O)N1CCN(S(C)(=O)=O)CC1)c1ccccc1 (stereo unspecified) | 20841 | . | . | .
CCOC(=O)c1oc2ccccc2c1NC(=O)c1cccc(OC)c1OC | 18642 | . | . | .
CC(C)N1CCC(C)(C(=O)Nc2cc(-c3ccccc3)nn2C)C1 (stereo unspecified) | . | . | . | .
O=[N+]([O-])c1cccc(/C=C/c2nc(C=Nc3ccc4ccccc4c3)c(O)o2)c1 | 17170 | . | . | .
CC(CCC(C)OC(=O)c1ccccc1C(=O)O)OC(=O)c1ccccc1C(=O)O (stereo unspecified) | . | . | . | .

Source: PubChem BioAssay
